± gives the standard deviation of the averaged measurements.
These molecules were tested on Caenorhabditis elegans N2 infected with Nematocida parisii ERTm1 (assay: progeny production relative to DMSO uninfected control; higher = more progeny despite microsporidia infection (inhibition of infection with low host toxicity)). Conditions: infection time 6 days; 40 µM.
Experimental: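 Bleach-synchronised C. elegans N2 L1 larvae (100 per well) were grown in 96-well plates in K-medium with 5x E. coli OP50 and 15,000 N. parisii spores/uL, plus Pandemic Response Box compound at 100 uM or 40 uM (1% DMSO), for 6 days at 21 C with shaking. Worms were stained with Rose Bengal, scanned on a flatbed scanner and counted with WorMachine. Progeny production is given as % of the DMSO uninfected control (triplicate wells), so higher values mean the compound restores progeny despite infection.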

SMILES | progeny production
C[C@@H](c1nc(-c2ccc(C#N)cc2)cs1)[C@](O)(Cn1cncn1)c1ccc(F)cc1F | 5.04 ± 1.2%
C[C@H](Cn1cnc2c(N)ncnc21)OCP(=O)(O)O | 6.28 ± 6.8%
CCOC(=O)Nc1cc(NC(C)CC(C)CN(CC)CC)c2nc(-c3ccccc3)c(-c3ccccc3)nc2n1 (stereo not given) | 2.55 ± 1%
CC(=O)Oc1ccccc1C(=O)Nc1ncc([N+](=O)[O-])s1 | 3.11 ± 1.7%
COc1ccc(C)cc1NC(=O)c1ccc(S(=O)(=O)N2CCCCC2)cc1 | 7.49 ± 1.3%
O=c1cc(Nc2ccc3ccccc3c2)[nH]c(=O)[nH]1 | 7.88 ± 1.4%
Cc1onc(-c2ccccc2Cl)c1C(=O)N[C@@H]1C(=O)N2[C@@H]1SC(C)(C)[C@@H]2C(=O)O | 2.76 ± 1.9%
CCCc1ccc(-c2cc3cn([C@H]4C[C@H](O)[C@@H](CO)O4)c(=O)nc3o2)cc1 | 3.62 ± 2.5%
Cc1cc(C2CCCCC2)n(O)c(=O)c1 | 5.34 ± 2.3%
Nc1nc2c(ncn2COCCO)c(=O)[nH]1 | 6.44 ± 2.2%
CCOC(=O)N1CCN(c2ccc(Cl)cc2)CC1 | 4.15 ± 1.7%
CC(C)(C)NC(=O)[C@@H]1C[C@@H]2CCCC[C@@H]2CN1C[C@@H](O)[C@H](Cc1ccccc1)NC(=O)[C@H](CC(N)=O)NC(=O)c1ccc2ccccc2n1 | 6.54 ± 4.7%
C(=C\c1nc2ccccc2[nH]1)/c1ccc2c(c1)OCO2 | 7.35 ± 5.9%
CNC(=O)C1O[C@@H](n2cnc3c(NCc4cccc(I)c4)nc(Cl)nc32)[C@H](O)[C@@H]1O (stereo not given in full) | 5.42 ± 1.8%
Cc1ccc(S(=O)(=O)Nc2cccc3cccnc23)cc1 | 6.57 ± 3.6%
COc1ccc2c(c1OC)C(=O)OC2C1c2c(cc3c(c2OC)OCO3)CCN1C (stereo not given) | 5.88 ± 3.7%
CC(C)(C)c1ccc(OCCn2nc(C(=O)O)c3ccccc3c2=O)cc1 | 4.58 ± 1.4%
Cc1c(N)cccc1Cn1ccc(OCCc2cccs2)cc1=O | 7.99 ± 2.1%
CCC(C)NCC(O)Cn1c2ccc(Cl)cc2c2cc(Cl)ccc21 (stereo not given) | 7.33 ± 7%
Cc1cccc(C)c1C(=O)Nc1nc(-c2ccccn2)cc2ccccc12 | 4.99 ± 2.4%

Same assay, conditions: infection time 6 days; 100 µM

SMILES | progeny production
C[C@@H](c1nc(-c2ccc(C#N)cc2)cs1)[C@](O)(Cn1cncn1)c1ccc(F)cc1F | 14.7 ± 10%
C[C@H](Cn1cnc2c(N)ncnc21)OCP(=O)(O)O | 17.4 ± 6%
CCOC(=O)Nc1cc(NC(C)CC(C)CN(CC)CC)c2nc(-c3ccccc3)c(-c3ccccc3)nc2n1 (stereo not given) | 13.3 ± 9.8%
CC(=O)Oc1ccccc1C(=O)Nc1ncc([N+](=O)[O-])s1 | 10.8 ± 5.3%
COc1ccc(C)cc1NC(=O)c1ccc(S(=O)(=O)N2CCCCC2)cc1 | 19.4 ± 16%
O=c1cc(Nc2ccc3ccccc3c2)[nH]c(=O)[nH]1 | 8.48 ± 9.1%
Cc1onc(-c2ccccc2Cl)c1C(=O)N[C@@H]1C(=O)N2[C@@H]1SC(C)(C)[C@@H]2C(=O)O | 19.1 ± 12%
CCCc1ccc(-c2cc3cn([C@H]4C[C@H](O)[C@@H](CO)O4)c(=O)nc3o2)cc1 | 11 ± 5.5%
Cc1cc(C2CCCCC2)n(O)c(=O)c1 | 33 ± 36%
Nc1nc2c(ncn2COCCO)c(=O)[nH]1 | 8.34 ± 8.3%
CCOC(=O)N1CCN(c2ccc(Cl)cc2)CC1 | 12.1 ± 18%
CC(C)(C)NC(=O)[C@@H]1C[C@@H]2CCCC[C@@H]2CN1C[C@@H](O)[C@H](Cc1ccccc1)NC(=O)[C@H](CC(N)=O)NC(=O)c1ccc2ccccc2n1 | 6.35 ± 4.1%
C(=C\c1nc2ccccc2[nH]1)/c1ccc2c(c1)OCO2 | 16.6 ± 18%
CNC(=O)C1O[C@@H](n2cnc3c(NCc4cccc(I)c4)nc(Cl)nc32)[C@H](O)[C@@H]1O (stereo not given in full) | 12.6 ± 3.5%
Cc1ccc(S(=O)(=O)Nc2cccc3cccnc23)cc1 | 7.42 ± 4.3%
COc1ccc2c(c1OC)C(=O)OC2C1c2c(cc3c(c2OC)OCO3)CCN1C (stereo not given) | 14.7 ± 9.2%
CC(C)(C)c1ccc(OCCn2nc(C(=O)O)c3ccccc3c2=O)cc1 | 12 ± 6.5%
Cc1c(N)cccc1Cn1ccc(OCCc2cccs2)cc1=O | 15.6 ± 15%
CCC(C)NCC(O)Cn1c2ccc(Cl)cc2c2cc(Cl)ccc21 (stereo not given) | 6.85 ± 6.4%
Cc1cccc(C)c1C(=O)Nc1nc(-c2ccccn2)cc2ccccc12 | 6.64 ± 4.7%
